From PubChem
BLM inh – blocks DNA unwinding by human BLM helicase. recombinant BLM DNA unwinding, fluorescence dequenching. Potency, µM (top dose mostly 56.1 µM), inactives show at the highest dose activity change, negative = inhibition, actives largely listed as inhibitors. 350,000 tested, 0.2% active. P54132;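 note: potency is the fitted concentration of half-maximal effect; plate controls were vehicle for no effect and no enzyme for full effect; nearly all actives have a fitted effect of over 35% in size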
GCN5L2 inh-1 – inhibitors of human GCN5L2 histone acetyltransferase; GCN5L2 HAT assay, ThioGlo1 CoA-SH fluorescence; AID 504327; 390,000 tested, 0.21% active; Potency, µM (top dose mostly 58.9 µM), for inactives: at the highest dose activity change, negative = inhibition, usual class: inhibitors; Q92830; note: potency is the fitted concentration of half-maximal effect; % is set by controls: 0 for no effect and ±100 for the full control effect
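Fluorescence readout, Ex340nm/Em540nm: ThioGlo1 (50uM final) reacts with free CoA thiol released as 20nM GCN5L2 acetylates H3(1-25) peptide (75uM) using acetyl-CoA (70uM). Compound and enzyme sat 15 min beforehand; 20 min room-temperature reaction.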
RECQ1 inh-1 – blocks DNA unwinding by human RECQ1; P46063; RECQ1 DNA unwinding, red fluorescence kinetic read; Potency, µM (highest dose often 57.3 µM), without a hit: top-dose activity, negative = inhibition, usual class: inhibitors; 240,000 tested, 0.54% active;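 note: potency is the fitted concentration of half-maximal effect; plate controls were vehicle for no effect and no enzyme for full effect; nearly all actives have a fitted effect of over 30% in size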
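50 nM RECQ1T1 preincubated 15 min with compound in Tris pH 8.0 buffer with MgCl2, DTT, Tween-20 and 2.5 ug/ml poly(dI-dC); started with 200 nM TAMRA/BHQ-2 forked duplex and 2 mM ATP. Unwinding read as fluorescence (525/598 nm), two reads 2 h apart.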
APEX1 inh – inhibitors of human APE1 endonuclease. Potency, µM (series often up to 65.8 µM), without a hit: top-dose activity change, negative = inhibition, hits mostly inhibitors. recombinant APE1, TAMRA/BHQ-2 abasic DNA cleavage fluorescence. 350,000 tested, 0.35% active. P27695;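 note: potency is the fitted concentration of half-maximal effect; plate controls were vehicle for no effect and reference inhibitor for full effect; nearly all actives have a fitted effect of over 55% in size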
Target sequence (P27695 whole entry, looked up): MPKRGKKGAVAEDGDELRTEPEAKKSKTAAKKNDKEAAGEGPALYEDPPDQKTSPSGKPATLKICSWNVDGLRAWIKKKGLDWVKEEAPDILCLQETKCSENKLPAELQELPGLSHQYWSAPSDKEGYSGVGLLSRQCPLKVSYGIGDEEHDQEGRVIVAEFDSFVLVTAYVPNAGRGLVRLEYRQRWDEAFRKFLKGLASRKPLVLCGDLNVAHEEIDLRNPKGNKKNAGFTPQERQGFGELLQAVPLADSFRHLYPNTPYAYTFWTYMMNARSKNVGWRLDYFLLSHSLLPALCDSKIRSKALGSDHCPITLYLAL
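Incision of a quenched TAMRA/BHQ-2 THF abasic-site duplex (50 nM) by 0.75 nM APE1, after 15 min compound preincubation, measured as fluorescence increase over three 60 s reads. Values normalized to buffer, DMSO and NSC13755 control wells.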
KDM4E inh – inhibitors of human JMJD2E histone demethylase | Potency, µM (doses to about 57.1 µM), for inactives: at the highest dose activity change, negative = inhibition, hits mostly inhibitors | B2RXH2 | 230,000 tested, 1.6% active | AID 2147 | JMJD2E catalytic domain, FDH-coupled NADH fluorescence (FDH is formaldehyde dehydrogenase);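 note: potency is the fitted concentration of half-maximal effect; 0% = wells with enzyme and -100% = buffer wells without enzyme; nearly all actives have a fitted effect of over 50% in size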
Target sequence (B2RXH2 1-337 limits assumed): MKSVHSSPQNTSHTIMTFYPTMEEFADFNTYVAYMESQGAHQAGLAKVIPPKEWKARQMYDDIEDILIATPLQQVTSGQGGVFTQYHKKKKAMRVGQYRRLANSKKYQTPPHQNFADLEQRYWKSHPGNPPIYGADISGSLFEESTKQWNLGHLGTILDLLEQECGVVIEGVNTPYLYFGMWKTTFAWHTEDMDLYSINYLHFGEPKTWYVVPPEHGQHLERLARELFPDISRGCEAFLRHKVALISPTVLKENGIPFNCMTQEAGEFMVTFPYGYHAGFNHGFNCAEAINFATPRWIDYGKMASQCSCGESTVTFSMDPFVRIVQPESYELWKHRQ
L3MBTL1 inh-1 – L3MBTL1 (human) inhibition. Q9Y468. AlphaScreen L3MBTL1–H3K9me1 peptide binding. Potency, µM (top dose mostly 57.1 µM), without a hit: at the top dose activity, negative = inhibition, hits mostly inhibitors. 230,000 tested, 0.66% active; note: potency is the fitted concentration of half-maximal effect; % is set by controls: 0 for no effect and ±100 for the full control effect; nearly all actives have a fitted effect of over 60% in size
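AlphaScreen assay: L3MBTL1 (50 nM final) was preincubated 30 min at room temperature with biotinylated H3(1-15)K9me1 peptide (75 nM final), then 30 min with library compounds; streptavidin donor and nickel chelate acceptor beads (10 ug/mL final) added, 30 min dark.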
RECQ1 inh conf – confirmation of human RECQ1 helicase inhibitors | shares compounds with RECQ1 inh-1 | RECQ1 helicase DNA unwinding, fluorescence | Potency, µM (highest dose often 229 µM), inactives show at the highest dose activity change, negative = inhibition, most hits filed as inhibitors | 610 tested, 28% active | AID 2708; note: potency is the fitted concentration of half-maximal effect; % is set by controls: 0 for no effect and ±100 for the full control effect; nearly all actives have a fitted effect of over 45% in size
RECQ1 ADP FP – ADP displacement flagged in RECQ1 inhibitor counter-screen | shares compounds with RECQ1 inh-1 | 530 tested, 27% active | AID 2711 | Potency, µM (series often up to 228 µM), without a hit: at the top dose activity change, negative = inhibition, actives largely listed as inhibitors | ADP fluorescence polarization displacement counterscreen; note: potency is the fitted concentration of half-maximal effect; % is set by controls: 0 for no effect and ±100 for the full control effect; nearly all actives have a fitted effect of over 45% in size
RECQ1 inh-2 – RECQ1 helicase inhibition confirmed, round 2; shares compounds with RECQ1 inh-1; recombinant RECQ1 DNA unwinding, red fluorescence; Potency, µM (top dose mostly 119 µM), inactives show at the highest dose activity, negative = inhibition, actives largely listed as inhibitors; 1,100 tested, 15% active; note: potency is the fitted concentration of half-maximal effect; % is set by controls: 0 for no effect and ±100 for the full control effect; nearly all actives have a fitted effect of over 50% in size
L3MBTL1 inh-2 – blocks human L3MBTL1 methyl-lysine binding | shares compounds with L3MBTL1 inh-1 | L3MBTL1 methyl-lysine binding inhibition, biochemical qHTS | Potency, µM, usual class: inhibitors | 500 tested, 91% active; note: potency is the fitted concentration of half-maximal effect; nearly all actives have a fitted effect of over 70% in size
AlphaScreen ctr2 – counter-screen for L3MBTL1 inhibitors: AlphaScreen signal interference; shares compounds with L3MBTL1 inh-1; AlphaScreen counterscreen, signal inhibition; Potency, µM (titrated, usually from 57.1 µM), without a hit: at the top dose activity change, negative = inhibition, hits mostly inhibitors; 500 tested, under 10 active; AID 602224; note: potency is the fitted concentration of half-maximal effect; 0% is about no effect
GCN5L2 inh-2 – confirmation of human GCN5L2 histone acetyltransferase inhibitors; shares compounds with GCN5L2 inh-1; GCN5L2 HAT, ThioGlo1 CoA fluorescence, 20 min; Potency, µM, usual class: inhibitors; 140 tested, 70% active
* marks the source's active call; other numbers are inactive results; i = inactive; ? = inconclusive; · = no result given; ! = repeats disagree; [ ] = remark or other dose. Shown is part of a subset that was picked to be rich in hits. Unless noted, calls come from the whole dose curve; as a rule, active = well fitted curve in the direction sought with a large enough effect; inconclusive = small, poorly fitted or top-dose-only effect, or another doubt; inactive = no such curve, though single readings can be large; an effect the other way counts as inactive or inconclusive.

SMILES	BLM inh	GCN5L2 inh-1	RECQ1 inh-1	APEX1 inh	KDM4E inh	L3MBTL1 inh-1	RECQ1 inh-2	L3MBTL1 inh-2	AlphaScreen ctr2	others
O=C(N/N=C/c1ccc(-c2ccc(S(=O)(=O)Nc3ncccn3)cc2)o1)c1cc2ccccc2cc1O	?	?	3.5µM*	?	?	·	·	·	·	RECQ1 inh conf=45µM*;RECQ1 ADP FP=-12%[91.9 µM];GCN5L2 inh-2=?
Cc1cccc(C)c1NC(=O)CCCCCC1NC(=O)NC1C (centres undefined)	-2%	2%	-14%	24%	3%	·	·	·	·
O=[N+]([O-])c1cc(F)c2cccnc2c1O	?	-6%	?	-5%	87%	13µM*	20%	6*	-60%
CNc1ccc(Br)cc(C(=O)/C=C/c2ccc(Cl)cc2Cl)c1=O	-12%	2%	-27%	-7%	?	-15%	·	·	·
Cc1ccc(NCc2nnc(SCC(=O)O)n2Cc2ccccc2)cc1Cl	0%	-3%	22%	-3%	2%	-5%	·	·	·	RECQ1 inh conf=8%;RECQ1 ADP FP=3%
CCc1nnc2c3ccccc3nc(Nc3ccc(C(C)=O)cc3)n12	1%	-3%	·	·	·	·	·	·	·
Cc1cccc(C(=O)NNC(=O)c2cc3cc4ccccc4nc3s2)c1	-5%	2%	-3%	8%	-24%	-7%	·	·	·
O=C(O)CC/C(=C\c1cccc(NC(=O)c2ccccc2Cl)c1)c1nc2ccccc2s1	-18%	-7%	?	?	?	35µM*	?	?	-3%
O=C(O)c1cc(-c2ccco2)nc2ccc(Br)cc12	-12%	?	3.2µM*!	13µM*	?	4.5µM*	?	2.4*	1%	RECQ1 inh conf=45µM*;RECQ1 ADP FP=?
CCN(CC(=O)Nc1c(F)cccc1F)C(=O)/C=C/c1ccc2ccccc2n1	·	?	·	1.7µM*	·	3.2µM*	·	1.7*	8%	GCN5L2 inh-2=23*
COc1cc(/C=C2\CCC/C(=C\c3ccc(O)c(OC)c3)C2=O)ccc1O	-6%	?	·	-7%	·	·	·	·	·
COc1cccc(=O)c2c(C)n(-c3ccc(C(=O)O)cc3)c(C)c12	2%	-5%	?	?	?	25µM*	?	21*	-15%
Cc1c2cnn(CC(=O)Nc3c(F)c(F)cc(F)c3F)c(=O)c2c(C)n1Cc1ccccc1F	?	13µM*	25µM*	?	?	·	?	·	·	GCN5L2 inh-2=20*
O=C(CSc1nnc(-c2ccco2)c(-c2ccco2)n1)Nc1ccccc1	14µM*	?	10µM*	14µM*	16µM*	4µM*	-26%	·	·	GCN5L2 inh-2=26*
CCCCn1c(NC(=O)c2ccco2)c(S(=O)(=O)c2ccc(C)cc2)c2nc3ccccc3nc21	-23%	-11%	?	?	?	-8%	-28%	·	·
CCc1cccc(NC(=O)C(CC(C)C)NS(=O)(=O)c2ccc3c(c2)oc(=O)n3C)c1 (centres undefined)	-2%	-9%	·	·	·	·	·	·	·
C=CCn1c(C)cc(C(=O)Cn2ncc(Cl)c(Cl)c2=O)c1C	-24%	-24%	10µM*	?	-2%	14µM*	-22%	?	0%
CCCn1c(Oc2ccccc2)nc2c1c(=O)n(C)c(=O)n2C	4%	-6%	·	4%	·	0%	·	·	·
CC(C)(O)C1Cc2cc(/C=C/C(=O)O)c(O)cc2O1 (centres undefined)	-5%	10µM*	-6%	4%	?	4%	·	·	·	GCN5L2 inh-2=9.1*
CCN(CC)Cc1c(O)ccc2c(=O)c(Oc3ccccc3OC)coc12	1%	?	-1%	0%	?	-3%	·	·	·	GCN5L2 inh-2=?
CC/C(=C/c1sc2ccc(C)cc2[n+]1CCCS(=O)(=O)[O-])SC	-3%	-13%	?	-10%	-3%	·	-4%	·	·
CN(C)C(=O)Cn1cc(S(=O)(=O)Cc2ccccc2)c2ccccc21	0%	-5%	·	12%	·	·	·	·	·
COCCn1c(C)cc(C(=O)COC(=O)c2cc3c(s2)CCC3)c1C	-25%	-12%	?	13µM*	?	10µM*	?	6.7*	?
O=C(C[C@@H]1C/C=C\C[C@@H](Cc2ccc(F)cc2)C(=O)OC[C@@H](Cc2c[nH]c3ccccc23)NC1=O)NCCO	·	-1%	·	-16%	·	-2%	·	·	·
Cc1cc2c(c(=O)o1)C(c1ccc([N+](=O)[O-])o1)C(C#N)=C(N)O2 (centres undefined)	-1%	-2%	22µM*	8.9µM*	?	32µM*	-19%	?	9%
COC(=O)c1cccc(-n2c(CCC(=O)O)ccc2-c2ccc(OC)cc2)c1	0%	-3%	·	·	·	·	·	·	·
